{"source": "PubChem BioAssay AID1347145", "about": "(National Center for Advancing Translational Sciences (NCATS), 2019)", "note": "Inconclusive results are not listed. Where a call stands in place of a potency, no number is given. Activity calls are given as the source filed them. Calls follow the shape of the dose curve; as a rule, active = well fitted inhibition curve with a large enough effect; inconclusive = small, poorly fitted or top-dose-only effect; inactive = no such curve, though single readings can be large or run the other way. Potency is read from the fitted curve at half-maximal effect."}
{"biological_target": "N-terminal Xaa-Pro-Lys N-methyltransferase 1 (Homo sapiens) (UniProt Q9BV86)", "sequence (Q9BV86 whole entry, looked up)": "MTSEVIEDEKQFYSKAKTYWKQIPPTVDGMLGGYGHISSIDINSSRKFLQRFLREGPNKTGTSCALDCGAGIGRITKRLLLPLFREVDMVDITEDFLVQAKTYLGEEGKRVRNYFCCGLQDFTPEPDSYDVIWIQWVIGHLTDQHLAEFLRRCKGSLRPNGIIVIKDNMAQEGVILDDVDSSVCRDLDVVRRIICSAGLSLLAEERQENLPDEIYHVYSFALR", "experiment": "qHTS Assay for Inhibitors of N-terminal methyltransferase 1 (NTMT1): MTaseGlo Assay Confirmatory Screen, Round 1", "details": "Recombinant NTMT1, MTase-Glo SAH luminescence; series mostly up to 57.1 µM", "method_in_brief": "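Luminescence from MTase-Glo conversion of SAH to ATP measured activity after a 30 min RT reaction with 1 µM SPKRIA substrate, 100 µM SAM and 125 nM enzyme. Normalization used no-enzyme and DMSO controls, followed by Hill fitting.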"}
{"smiles": "NC[C@H]1O[C@@H](n2cnc3c(N)ncnc32)[C@H](O)[C@@H]1O", "Potency": "19.3 µM (active)"}
{"smiles": "COc1cc2nc(N3CCN(C)CC3)nc(NC3CC3)c2cc1OC", "Potency": "inactive"}
{"smiles": "CCCCC#Cc1nc(NC)c2ncn([C@@H]3O[C@@H](CO)[C@H](O)[C@H]3O)c2n1", "Potency": "inactive"}
{"smiles": "Nc1ncnc2c1ncn2[C@H]1O[C@@H](CNS(=O)(=O)NC(=O)c2cccc(-c3noc(-c4ccccc4F)n3)c2)[C@H](O)[C@@H]1O", "Potency": "1.93 µM (active)"}
{"smiles": "Nc1ncnc2c1ncn2[C@@H]1O[C@H](C(=O)N2CCN(CC(=O)Nc3cccc4c3CNC4=O)CC2)[C@@H](O)[C@H]1O", "Potency": "inactive"}
{"smiles": "COc1cc2c(NC3CCN(C(C)C)CC3)nc(N3CCCN(C)CC3)nc2cc1OCCOCCN1CCCC1", "Potency": "inactive"}
{"smiles": "Nc1ncnc2c1ncn2C1OC(COP(=O)(O)O)C(O)C1O", "note": "(stereo unspecified)", "Potency": "inactive"}
{"smiles": "Nc1ncnc2c1ncn2[C@@H]1O[C@H](COP(=O)(O)OP(=O)(O)OP(=O)(O)O)[C@@H](O)[C@H]1O", "Potency": "inactive"}
{"smiles": "Nc1ncnc2c1nc(Cl)n2[C@@H]1O[C@H](CO)[C@@H](O)[C@@H]1O", "Potency": "inactive"}
{"smiles": "Nc1ncnc2c1nc(N1CCCCC1)n2[C@@H]1O[C@@H]2COP(=O)(O)O[C@H]2[C@H]1O", "Potency": "inactive"}
{"smiles": "C[C@H](Cc1ccccc1)Nc1ncnc2c1ncn2[C@@H]1O[C@H](CO)[C@@H](O)[C@H]1O", "Potency": "inactive"}
{"smiles": "CSc1ncnc2c1ncn2C1OC(CO)C(O)C1O", "note": "(stereo unspecified)", "Potency": "30.6 µM (active)"}
{"smiles": "Cc1cc2nc3c(=O)[nH]c(=O)nc-3n(C[C@H](O)[C@H](O)[C@H](O)COP(=O)(O)OP(=O)(O)OC[C@H]3O[C@@H](n4cnc5c(N)ncnc54)[C@H](O)[C@H]3O)c2cc1C", "Potency": "inactive"}
{"smiles": "COc1cc2nc(N3CCN(C)CC3)nc(NCCN(C)C)c2cc1OC", "Potency": "inactive"}
{"smiles": "O=C(Nc1ncnc2c1ncn2[C@@H]1O[C@@H]2COP(=O)(O)O[C@H]2[C@H]1O)c1ccccc1", "Potency": "inactive"}
{"smiles": "C[S+](CCC(N)C(=O)O)CC1O[C@@H](n2cnc3c(N)ncnc32)C(O)C1O", "note": "(stereo partly specified)", "Potency": "inactive"}
{"smiles": "COc1cc2nc(NCCN(C)C)nc(NC3CC3)c2cc1OC", "Potency": "inactive"}
{"smiles": "Nc1ncnc2c1ncn2[C@@H]1O[C@H](CO)C(O)[C@H]1O", "note": "(stereo partly specified)", "Potency": "inactive"}
{"smiles": "COc1cc2c(NC3CCN(C)CC3)nc(N3CCCCC3)nc2cc1OCCOCCN(C)C", "Potency": "inactive"}
{"smiles": "CNc1nc(N2CCN(C)CC2)nc2cc(OC)c(OC)cc12", "Potency": "inactive"}
{"smiles": "C/C(=C\\CNc1ncnc2c1ncn2[C@@H]1O[C@@H](CO)[C@@H](O)[C@H]1O)CO", "Potency": "inactive"}
{"smiles": "CNc1ncnc2c1ncn2[C@H]1C[C@H](O)[C@@H](CO)O1", "Potency": "inactive"}
{"smiles": "Nc1ncnc2c1ncn2[C@@H]1O[C@H](COP(=O)(O)O)[C@@H](O)[C@H]1O", "Potency": "inactive"}
{"smiles": "CCCN(C)CCCOc1cc2nc(N3CCCN(C)CC3)nc(NC3CCN(C)CC3)c2cc1OC", "Potency": "inactive"}
{"smiles": "COC(=O)c1ccc2c(c1)nc(NC(=O)c1ccccc1)n2CCCc1ccccc1", "Potency": "inactive"}
{"smiles": "C/C(=C\\CNc1ncnc2c1ncn2[C@@H]1O[C@H](CO)[C@@H](O)[C@H]1O)CO", "Potency": "inactive"}
{"smiles": "COc1cc2nc(N3CCCN(C)CC3)nc(N(C)C)c2cc1OC", "Potency": "inactive"}
{"smiles": "COc1cc2nc(N3CCCN(C)CC3)nc(NC3CCN(C)C3)c2cc1OC", "note": "(stereo unspecified)", "Potency": "inactive"}
{"smiles": "Cc1ccccc1CNc1ncnc2c1ncn2[C@@H]1O[C@H](CO)[C@@H](O)[C@H]1O", "Potency": "inactive"}
{"smiles": "Nc1ncnc2c1ncn2C1C[C@H](O)[C@@H](CO)O1", "note": "(stereo partly specified)", "Potency": "inactive"}
{"smiles": "CCN(c1cc(-c2ccc(CN3CCOCC3)cc2)cc(C(=O)NCc2c(C)cc(C)[nH]c2=O)c1C)C1CCOCC1", "Potency": "inactive"}
{"smiles": "CNC(=O)[C@H]1O[C@@H](n2cnc3c(NCc4ccc(N)cc4)ncnc32)[C@H](O)[C@@H]1O", "Potency": "inactive"}
{"smiles": "CC(C)=CCNc1ncnc2c1ncn2[C@@H]1O[C@H](CO)[C@@H](O)[C@H]1O", "Potency": "inactive"}
{"smiles": "COc1cc2c(NC3CCN(C)CC3)cc(N3CCCCN(C)CC3)cc2cc1OCCOCCN(C)C", "Potency": "inactive"}
{"smiles": "COc1cc2c(NC3CCN(C)CC3)nc(N3CCCN(C)CC3)nc2cc1OCCCN1CCOCC1", "Potency": "inactive"}
{"smiles": "Nc1nc(F)nc2c1ncn2[C@@H]1O[C@H](CO)[C@@H](O)[C@@H]1O", "Potency": "inactive"}
